A word on the AC50: it is the midpoint of the concentration-response curve, whichever way the signal moves.

Each structure is given as a SMILES string. Active and inactive are the calls of the source. The calls were made as follows: active = hit-call score of the fitted dose curve at least 0.9, where 1 is the maximum; inactive = score below 0.9.

From PubChem BioAssay (EPA / NIEHS) come the findings set out here.

What all share (conditions): mRNA level, 48 h; actives raise or lower the signal
Read-out in test [1]: Potassium channel subfamily K member 1 (KCNK1), KCNK1 (gene 3775)
Put plainly: LTEA_HepaRG_KCNK1: Life Technologies and Expression Analysis (LTEA) Assay for Potassium channel subfamily K member 1 (KCNK1) using HepaRG (AID 2283511). Put shortly: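 Differentiated HepaRG cells, 48 h exposure in serum-free induction medium with 0.5% DMSO; 8 concentrations, half-log from 100 uM, duplicate. KCNK1 mRNA by qRT-PCR, normalized to ACTB, GAPDH, POLR2A; bidirectional fit vs DMSO.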

Read-out in test [2]: Keratin 19 (KRT19), KRT19 (gene 3880)
Description: LTEA_HepaRG_KRT19: Life Technologies and Expression Analysis (LTEA) Assay for Keratin 19 (KRT19) using HepaRG (AID 2283512). In short, it runs like this: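 KRT19 transcript levels, measured by Fluidigm qRT-PCR against three housekeeping genes, are fitted for gain or loss of signal relative to DMSO. Human HepaRG cells receive test chemicals (top 100 uM, half-log steps, 0.5% DMSO) for 48 hours.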

Read-out in test [3]: JUN Transcription Factor, JUN (gene 3725)
Description: LTEA_HepaRG_JUN: Life Technologies and Expression Analysis (LTEA) Assay for JUN Transcription Factor using HepaRG (AID 2283513). Put shortly:
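Cells plated 48 h, medium switched to serum-free induction medium, then dosed 48 h (100 uM top, half-log dilutions, 0.5% DMSO). RNA isolated; JUN measured by qRT-PCR against three housekeeping genes; gain or loss fitted relative to DMSO.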

Read-out in test [4]: Lipase C (LIPC), LIPC (gene 3990)
Description: LTEA_HepaRG_LIPC: Life Technologies and Expression Analysis (LTEA) Assay for Lipase C (LIPC) using HepaRG (AID 2283514). In short, it runs like this:
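HepaRG cells, 48 h after plating, treated in duplicate for 48 h in serum-free induction medium over 8 half-log concentrations from 100 uM, 0.5% DMSO. LIPC mRNA by TaqMan qRT-PCR normalized to ACTB/GAPDH/POLR2A; bidirectional fit versus DMSO.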

Read-out in test [5]: Lipoprotein lipase (LPL), LPL (gene 4023)
Put plainly: LTEA_HepaRG_LPL: Life Technologies and Expression Analysis (LTEA) Assay for Lipoprotein lipase (LPL) using HepaRG (AID 2283515). In short, it runs like this:
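Differentiated HepaRG cells, plated 48 h, then exposed 48 h in serum-free induction medium to 8 concentrations (top 100 uM, half-log steps) in 0.5% DMSO, duplicate. LPL mRNA measured by qRT-PCR, normalized to ACTB, GAPDH and POLR2A.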

Read-out in test [6]: MicroRNA 122 (MIR122), gene 406906
Description: LTEA_HepaRG_MIR122: Life Technologies and Expression Analysis (LTEA) Assay for MicroRNA 122 (MIR122) using HepaRG (AID 2283516). Also: the transcript read is the microRNA miR-122. Put shortly:
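HepaRG plated 48 h, switched to serum-free induction medium, then treated in duplicate for 48 h (100 uM top, half-log steps, 0.5% DMSO vehicle). RNA isolated, qRT-PCR performed, concentration-response fitted both directions relative to DMSO.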

Read-out in test [7]: matrix metalloproteinase-10 (MMP10), MMP10 (gene 4319)
Description: LTEA_HepaRG_MMP10: Life Technologies and Expression Analysis (LTEA) Assay for matrix metalloproteinase-10 (MMP10) using HepaRG (AID 2283517). In short, it runs like this: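 Differentiated HepaRG cells in serum-free induction medium exposed 48 h in duplicate to 8-point half-log series up to 100 uM in 0.5% DMSO. mRNA quantified by qRT-PCR, normalised to ACTB, GAPDH, POLR2A; bidirectional fit versus DMSO.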

Read-out in the next test: MYC, MYC (gene 4609)
Put plainly: LTEA_HepaRG_MYC: Life Technologies and Expression Analysis (LTEA) Assay for MYC using HepaRG (AID 2283518). Put shortly: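 HepaRG, ~100,000 cells/well, collagen I; 48 h plating; serum-free induction medium; 48 h dosing, duplicate, 100 uM top, half-log, 0.5% DMSO; total RNA → qRT-PCR MYC; gain/loss fit vs DMSO.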

Read-out in test [8]: matrix metalloproteinase-3 (MMP3), MMP3 (gene 4314)
Put plainly: LTEA_HepaRG_MMP3: Life Technologies and Expression Analysis (LTEA) Assay for matrix metalloproteinase-3 (MMP3) using HepaRG (AID 2283519). In short, it runs like this:
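HepaRG cells (~100,000/well) in serum-free induction medium were dosed in duplicate for 48 h with an 8-point half-log series from 100 uM, 0.5% DMSO. MMP3 mRNA was quantified by Fluidigm TaqMan qRT-PCR, normalized to three housekeeping genes.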

Read-out in test [9]: Paternally Expressed 10 (PEG10), PEG10 (gene 23089)
Put plainly: LTEA_HepaRG_PEG10: Life Technologies and Expression Analysis (LTEA) Assay for Paternally Expressed 10 (PEG10) using HepaRG (AID 2283520). In short, it runs like this:
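HepaRG, 48 h post-plating → serum-free induction medium → 48 h chemical exposure (duplicate, 8-pt, max 100 uM, half-log, 0.5% DMSO) → lysis in RLT → TaqMan qRT-PCR for PEG10, ACTB/GAPDH/POLR2A normalisation.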

Read-out in test [10]: Protein phosphatase 2A (PPP2R4), PTPA (gene 5524)
Description: LTEA_HepaRG_PPP2R4: Life Technologies and Expression Analysis (LTEA) Assay for Protein phosphatase 2A (PPP2R4) using HepaRG (AID 2283522). In short, it runs like this:
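Readout is PPP2R4 transcript level by microfluidic qRT-PCR after 48 h chemical treatment of human HepaRG liver cells. Concentrations spanned 100 uM downward in half-log steps; gain or loss of signal was fitted relative to DMSO.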

Read-out in test [11]: Phosphatase and tensin (PTEN), PTEN (gene 5728)
Description: LTEA_HepaRG_PTEN: Life Technologies and Expression Analysis (LTEA) Assay for Phosphatase and tensin (PTEN) using HepaRG (AID 2283523). In short, it runs like this:
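HepaRG cells, 48 h after plating, exposed in duplicate for 48 h in serum-free induction medium to 8 half-log concentrations up to 100 uM (0.5% DMSO). PTEN mRNA by qRT-PCR, normalized to ACTB, GAPDH, POLR2A; bidirectional fit versus DMSO.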

Read-out in test [12]: solute carrier (SLC22A1), SLC22A1 (gene 6580)
Description: LTEA_HepaRG_SLC22A1: Life Technologies and Expression Analysis (LTEA) Assay for solute carrier (SLC22A1) using HepaRG (AID 2283524). In short, it runs like this:
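Differentiated human HepaRG cells in serum-free induction medium, exposed 48 h in duplicate to 8-point half-log series from 100 µM top in 0.5% DMSO. SLC22A1 mRNA by TaqMan qRT-PCR normalized to ACTB, GAPDH, POLR2A; bidirectional fit versus DMSO.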

Read-out in test [13]: Pyruvate Dehydrogenase Kinase 4 (PDK4), PDK4 (gene 5166)
Put plainly: LTEA_HepaRG_PDK4: Life Technologies and Expression Analysis (LTEA) Assay for Pyruvate Dehydrogenase Kinase 4 (PDK4) using HepaRG (AID 2283525). In short, it runs like this: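 HepaRG cells plated 48 h, then switched to serum-free induction medium and exposed in duplicate for 48 h to 8 half-log concentrations from 100 uM in 0.5% DMSO. PDK4 mRNA measured by qRT-PCR, normalized to ACTB, GAPDH and POLR2A; bidirectional fit versus DMSO.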

Read-out in test [14]: NAD(P)H dehydrogenase [quinone] 1 (NQO1), NQO1 (gene 1728)
Description: LTEA_HepaRG_NQO1: Life Technologies and Expression Analysis (LTEA) Assay for NAD(P)H dehydrogenase [quinone] 1 (NQO1) using HepaRG (AID 2283526). In short, it runs like this:
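HepaRG, 48 h post-plating → serum-free induction medium → test chemical 48 h (duplicate, 100 uM top, half-log x8, 0.5% DMSO) → RNA isolation → qRT-PCR, ACTB/GAPDH/POLR2A normalization; bidirectional curve fit vs DMSO baseline.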

Read-out in test [15]: Nuclear factor erythroid 2-related factor 2 (Homo sapiens) (UniProt Q16236)
Put plainly: LTEA_HepaRG_NFE2L2: Life Technologies and Expression Analysis (LTEA) Assay for Nuclear factor erythroid 2-related factor 2 (NFE2L2) Transcription Factor using HepaRG (AID 2283527).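 Also: TaqMan qRT-PCR transcript level normalised to ACTB GAPDH and POLR2A housekeeping genes.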 In short, it runs like this: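 Differentiated human HepaRG cells, serum-free induction medium, exposed 48 h in duplicate to eight half-log concentrations up to 100 uM in 0.5% DMSO. NFE2L2 mRNA by Fluidigm TaqMan qRT-PCR, normalised to ACTB, GAPDH, POLR2A; bidirectional change versus DMSO.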

Read-out in test [16]: succinate dehydrogenase complex iron sulfur subunit B (SDHB), SDHB (gene 6390)
Put plainly: LTEA_HepaRG_SDHB: Life Technologies and Expression Analysis (LTEA) Assay for succinate dehydrogenase complex iron sulfur subunit B (SDHB) using HepaRG (AID 2283528). In short, it runs like this:
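HepaRG, 48 h exposure, 8-pt half-log series from 100 uM in 0.5% DMSO, duplicates. Readout: SDHB mRNA by Fluidigm qRT-PCR vs housekeeping genes; bidirectional fit relative to DMSO.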

Read-out in test [17]: Signal transducer and activator of transcription 3 (Homo sapiens) (UniProt P40763)
Put plainly: LTEA_HepaRG_STAT3: Life Technologies and Expression Analysis (LTEA) Assay for Signal transducer and activator of transcription (STAT3) using HepaRG (AID 2283529). Put shortly:
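Differentiated HepaRG cells, serum-free induction medium, dosed 48 h in duplicate, 8 half-log concentrations from 100 uM in 0.5% DMSO. STAT3 mRNA by qRT-PCR, normalised to ACTB, GAPDH, POLR2A; bidirectional fit versus DMSO.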

Read-out in test [18]: solute carrier (SLCO1B1), SLCO1B1 (gene 10599)
Description: LTEA_HepaRG_SLCO1B1: Life Technologies and Expression Analysis (LTEA) Assay for solute carrier (SLCO1B1) using HepaRG (AID 2283530). In short, it runs like this:
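HepaRG, serum-free induction medium, 48 h dosing, 8-pt half-log from 100 uM, 0.5% DMSO vehicle, duplicates. Readout: SLCO1B1 mRNA, qRT-PCR, ACTB/GAPDH/POLR2A normalization; up or down fit vs DMSO.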

Read-out in test [19]: Nuclear factor NF-kappa-B p105 subunit (Homo sapiens) (UniProt P19838)
Description: LTEA_HepaRG_NFKB1: Life Technologies and Expression Analysis (LTEA) Assay for Nuclear Factor Kappa B Subunit 1 (NFKB1) using HepaRG (AID 2283521).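 Also: TaqMan qRT-PCR transcript normalised to ACTB GAPDH and POLR2A housekeeping genes.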 Put shortly:
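Differentiated human HepaRG cells were exposed for 48 h in serum-free induction medium to eight concentrations (top 100 uM, half-log steps, 0.5% DMSO), in duplicate. NFKB1 mRNA was measured by TaqMan qRT-PCR, normalized to ACTB/GAPDH/POLR2A, and fitted bidirectionally against DMSO.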

Chain of Nuclear factor NF-kappa-B p105 subunit (Homo sapiens) (P19838 whole entry, looked up): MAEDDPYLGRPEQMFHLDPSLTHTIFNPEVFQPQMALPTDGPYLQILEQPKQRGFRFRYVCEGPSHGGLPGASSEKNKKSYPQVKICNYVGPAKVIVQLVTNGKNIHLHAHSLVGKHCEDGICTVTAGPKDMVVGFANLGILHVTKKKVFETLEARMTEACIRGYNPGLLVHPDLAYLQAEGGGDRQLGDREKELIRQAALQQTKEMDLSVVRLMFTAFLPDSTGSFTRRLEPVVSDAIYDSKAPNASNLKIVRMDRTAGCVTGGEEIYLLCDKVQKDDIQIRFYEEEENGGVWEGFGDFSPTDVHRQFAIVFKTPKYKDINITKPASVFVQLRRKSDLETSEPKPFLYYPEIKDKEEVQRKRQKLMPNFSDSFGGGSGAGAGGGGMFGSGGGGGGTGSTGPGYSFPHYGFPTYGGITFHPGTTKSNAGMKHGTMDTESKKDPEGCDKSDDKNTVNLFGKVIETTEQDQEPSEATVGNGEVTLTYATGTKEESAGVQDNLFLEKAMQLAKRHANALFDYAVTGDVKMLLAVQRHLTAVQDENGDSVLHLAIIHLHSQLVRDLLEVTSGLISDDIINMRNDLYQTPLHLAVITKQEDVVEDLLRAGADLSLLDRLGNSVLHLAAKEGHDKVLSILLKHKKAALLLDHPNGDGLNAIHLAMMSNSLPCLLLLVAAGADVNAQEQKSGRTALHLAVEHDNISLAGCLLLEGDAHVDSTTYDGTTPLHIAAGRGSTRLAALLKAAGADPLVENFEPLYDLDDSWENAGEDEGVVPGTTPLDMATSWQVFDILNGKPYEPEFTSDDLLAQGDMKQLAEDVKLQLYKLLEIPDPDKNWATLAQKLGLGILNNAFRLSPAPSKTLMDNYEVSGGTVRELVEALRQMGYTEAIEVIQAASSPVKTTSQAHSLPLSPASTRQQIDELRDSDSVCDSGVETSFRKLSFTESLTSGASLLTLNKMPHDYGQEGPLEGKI
Chain of Signal transducer and activator of transcription 3 (Homo sapiens) (P40763 whole entry, looked up): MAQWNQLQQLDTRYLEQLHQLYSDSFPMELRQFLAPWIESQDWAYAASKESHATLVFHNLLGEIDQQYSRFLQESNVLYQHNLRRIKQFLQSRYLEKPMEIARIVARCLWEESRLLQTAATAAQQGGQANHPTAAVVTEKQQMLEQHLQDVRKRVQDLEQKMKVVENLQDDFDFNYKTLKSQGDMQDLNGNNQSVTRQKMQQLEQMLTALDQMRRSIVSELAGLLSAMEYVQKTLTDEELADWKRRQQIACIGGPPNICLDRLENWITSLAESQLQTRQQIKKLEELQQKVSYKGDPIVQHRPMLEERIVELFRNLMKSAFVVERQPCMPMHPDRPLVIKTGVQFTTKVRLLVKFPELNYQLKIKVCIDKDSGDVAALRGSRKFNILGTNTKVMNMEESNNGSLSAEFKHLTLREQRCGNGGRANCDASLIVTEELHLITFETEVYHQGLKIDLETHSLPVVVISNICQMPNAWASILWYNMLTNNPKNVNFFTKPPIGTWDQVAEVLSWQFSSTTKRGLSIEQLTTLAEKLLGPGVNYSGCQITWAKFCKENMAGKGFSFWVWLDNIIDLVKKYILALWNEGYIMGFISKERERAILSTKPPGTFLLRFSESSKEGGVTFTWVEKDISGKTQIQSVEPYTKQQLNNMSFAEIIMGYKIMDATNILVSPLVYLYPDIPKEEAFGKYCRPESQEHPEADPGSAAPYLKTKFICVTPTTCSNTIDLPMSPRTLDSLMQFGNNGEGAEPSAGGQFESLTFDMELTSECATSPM
Chain of Nuclear factor erythroid 2-related factor 2 (Homo sapiens) (Q16236 whole entry, looked up): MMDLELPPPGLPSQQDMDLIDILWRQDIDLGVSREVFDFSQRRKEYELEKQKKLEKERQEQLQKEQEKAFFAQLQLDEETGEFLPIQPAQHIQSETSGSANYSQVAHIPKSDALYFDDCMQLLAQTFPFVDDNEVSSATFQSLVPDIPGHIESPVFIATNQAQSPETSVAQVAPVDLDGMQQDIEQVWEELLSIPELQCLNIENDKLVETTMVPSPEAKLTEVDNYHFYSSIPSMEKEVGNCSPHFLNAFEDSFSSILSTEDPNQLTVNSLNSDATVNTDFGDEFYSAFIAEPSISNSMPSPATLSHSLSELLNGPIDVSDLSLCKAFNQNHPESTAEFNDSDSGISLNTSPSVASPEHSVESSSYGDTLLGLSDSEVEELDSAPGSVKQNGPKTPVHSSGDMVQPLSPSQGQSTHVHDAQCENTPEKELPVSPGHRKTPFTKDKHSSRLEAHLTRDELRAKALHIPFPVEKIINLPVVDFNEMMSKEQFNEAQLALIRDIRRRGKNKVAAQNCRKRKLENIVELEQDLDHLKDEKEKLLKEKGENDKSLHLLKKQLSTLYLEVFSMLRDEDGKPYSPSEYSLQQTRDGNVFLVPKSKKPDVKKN

With `C[C@]12CC[C@@H]3c4ccc(O)cc4CC[C@H]3[C@@H]1CC[C@@H]2O`, the molecule was classed as inactive in [1], in test [2], in test [3], in test [4], in test [5] and in [6]. Further, the outcome in test [7] is “inactive”; with MYC, MYC (gene 4609) it was “inactive”; in [8], “inactive”; in test [10], “inactive”; in test [11], “inactive”; in test [13], “inactive”. Also, the molecule was classed as inactive in test [14], in [15], in test [16], in test [17] and in test [18]. For the same molecule, the AC50 was 10.6 µM (active) in test [9] and 50 µM (active) in test [12].

Consider `O=C(c1ccc(OCCN2CCCCC2)cc1)c1c(-c2ccc(O)cc2)sc2cc(O)ccc12`, for which the outcome in [1] is “inactive”; in test [2], “inactive”; in test [4] it was “inactive”; in test [6], “inactive”; with MYC, MYC (gene 4609), “inactive”; in test [8], “inactive”. Also, the result in [19], in test [14] and in test [15] was inactive. The AC50 is 82.6 µM (active) in test [3]; 80.4 µM (active) in test [5]; 78.7 µM (active) in test [7]; 65.9 µM (active) in [9]; 50 µM (active) in test [10]; 77.9 µM (active) in test [11]. For the same molecule, the AC50 is 80 µM (active) in [12]; 50 µM (active) in test [13]; 9.92 µM (active) in test [16]; 50 µM (active) in [17]; 68.7 µM (active) in test [18].

For the molecule `C#C[C@]1(O)CC[C@H]2[C@@H]3CCc4cc(O)ccc4[C@H]3CC[C@@]21C`, the outcome in test [1], in [2], in test [3], in test [4], in test [5] and in test [6] was inactive. The outcome in test [7] was “inactive”; with MYC, MYC (gene 4609) it was “inactive”; in test [8] it was “inactive”; in [9] it was “inactive”; in [19], “inactive”; in [10], “inactive”. Moreover, the call in test [11], in [13], in test [14], in [15], in test [16] and in test [17] was inactive. In addition, the call in [18] was inactive.

Turning to `COC(=O)c1ccc(C(=O)OC)cc1`, the molecule was called inactive in test [1], in test [2], in test [3], in [4], in test [5] and in test [6]. The outcome was “inactive” in test [7]; “inactive” in the test with MYC, MYC (gene 4609); “inactive” in test [8]; “inactive” in test [9]; “inactive” in test [19]; “inactive” in [10]. Further, the call in [11], in test [12], in test [13], in [14], in test [15] and in [16] was inactive. Besides, the result in test [17] and in [18] was inactive.
